Measurements: PubChem BioAssay (Tox21)
“And” between values parts separate entries of the source, which are not always exact repeats. Equal entries are not always repeated. Records with an inconclusive call do not appear. The source holds several records for some structures; these can differ, active in one and inactive in another. The source made the active and inactive calls. The call rests on the fitted dose curve; in most records, active means well fitted cell-killing curve with a large enough effect in the repeat runs; inconclusive means weak or mixed curves, or effect the other way; inactive means no such curve, though single readings can be large or run the other way.

Assay: qHTS assay to identify small molecule antagonists of the vitamin D receptor (VDR) signaling pathway - cell viability counter screen (AID 743225); further: nearly all actives have a fitted effect of over 50% in size
Conditions: VDR-bla HEK293T viability, CellTiter-Glo luminescence, 16 h; series mostly up to 61 µM; viability change, negative = cytotoxic: at the top concentration
Description: U.S. Tox21 Program National Center for Advancing Translational Sciences [NCATS] NIH Chemical Genomics Center [NCGC] U.S. Environmental Protection Agency [EPA] National Institutes of Environmental Health Sciences [NIEHS] National Toxicology Program [NTP] U.S. Food and Drug Administration [FDA] Tox21 Assay Overview: The vitamin D receptor (VDR), a member of nuclear hormone receptor superfamily, plays a critical role in calcium homeostasis and bone metabolism. It is also involved in cell differentiation and growth, and thrombogenicity. To identify the compounds that inhibit VDR signaling, the VDR-UAS-bla HEK 293T cell line (Invitrogen, Carlsbad, CA, USA) containing a beta-lactamase reporter gene under the control of an upstream activator sequence (UAS) was used to screen the Tox21 10K compound library. The cytotoxicity of the Tox21 compound library against the VDR-bla cell line was tested in parallel by measuring the cell viability using CellTiter-Glo assay (Promega, Madison, WI) in the same wells.
Tox21 Assay Protocol Summary: VDR-bla cells were dispensed at 2,000 cells/5 uL of assay medium per well into black wall/clear-bottom 1536-well plates using a Multidrop Combi (Thermo Fisher Scientific, Waltham, MA) dispenser. After the assay plates were incubated at a 37C and 5% CO2 for 4 h, 23 nL of compounds dissolved in DMSO, positive controls or DMSO only was transferred to the assay plate by a Pintool station (Kalypsys, San Diego, CA), followed by addition of 1 uL of 1-alpha, 25-Dihydroxy Vitamin D3 (3 nM, final concentration in the wells) using a Bioraptr Flying Reagent Dispenser (FRD) workstation (Beckman Coulter, Indianapolis, IN). The plates were incubated at 37C and 5% CO2 for 16 h, and then 1 uL of LiveBLAzerTM B/G FRET substrate was added using a Bioraptr FRD. The plates were incubated at room temperature for 2 h and fluorescence intensity was measured by an Envision plate reader (PerkinElmer, Shelton, CT). For cell viability readout that measures cytotoxicity, 3 ul/well of CellTiter-Glo reagent was added into the assay plates using a Bioraptr FRD. After 30 min incubation at room temperature, the luminescence intensity in the plates was measured using a ViewLux plate reader (PerkinElmer).
On the % scale 0 is the no-effect control and ±100 the full control effect; potency means the concentration at half of the fitted maximal effect.

| SMILES | viability change, negative = cytotoxic | Potency |
| --- | --- | --- |
| NP(N)(=O)NC(=O)c1ccc(F)cc1 | 7.46% (inactive) |  |
| Cc1nc2ccccc2c(=O)n1-c1ccccc1Cl | 17.3% (inactive) |  |
| C[C@]12C=CC3=C4CCC(=O)C=C4CC[C@H]3[C@@H]1CC[C@@H]2O | 9.93% (inactive) |  |
| Cc1ccccc1 | 1.16% (inactive) |  |
| O=C(O)C(Cl)(Cl)Br | -21% [at 78.8 µM] (inactive) |  |
| COc1cc(CC#N)cc(OC)c1OC | -18% (inactive) |  |
| COc1ccc2c(c1OC)C(=O)O[C@H]2[C@@H]1c2cc3c(cc2CCN1C)OCO3 | -0.278% (inactive) |  |
| NC(=O)CF | 6.17% (inactive) |  |
| O=[N+]([O-])O[C@H]1CO[C@H]2[C@@H]1OC[C@H]2O[N+](=O)[O-] | -2.84% (inactive) |  |
| Clc1ccc2ccccc2c1 | 14.9% [at 78.8 µM] (inactive) |  |
| CCC1CCC(=O)O1 (stereo not given) | 14% [at 78.8 µM] (inactive) |  |
| CCCCC1C(=O)NC(=O)N(C2CCCCC2)C1=O (stereo not given) | 0.884% (inactive) |  |
| CCCCC(CC)CO[N+](=O)[O-] (stereo not given) | 1.65% (inactive) |  |
| CC(C)(C)NCC(O)c1cc(Cl)c(N)c(C(F)(F)F)c1 (stereo not given) | 1.95% (inactive) |  |
| CCCN(CCC)C(=O)Cc1c(-c2ccc(Cl)cc2)nc2ccc(Cl)cn12 | -4.42% (inactive) |  |
| N#CC(C#N)=Cc1ccc(O)c(O)c1 | -0.385% (inactive) |  |
| Nc1c(Br)cc(Br)c2c1C(=O)c1ccccc1C2=O | 23.4% [at 28.5 µM] (inactive) |  |
| C=CCc1ccccc1O | -5.47% (inactive) |  |
| CC(O)CN1CCN(CC(=O)[O-])CCN(CC(=O)[O-])CCN(CC(=O)[O-])CC1.[Gd+3] (stereo not given) | 7.33% (inactive) |  |
| CCCCC(CC)COC(=O)c1c(Br)c(Br)c(Br)c(Br)c1C(=O)OCC(CC)CCCC (stereo not given) | -5.62% (inactive) |  |

| SMILES | viability change, negative = cytotoxic | Potency |
| --- | --- | --- |
| CCCCCCCCP(=O)(O)O | 1.65% (inactive) |  |
| CCC[N+](CCC)(CCC)CCC | 0.574% (inactive) |  |
| O=[N+]([O-])/C=C/c1ccccc1 |  | 49.8 µM (active) and inactive |
| C=CCN1C[C@H](C)N([C@H](c2ccc(C(=O)N(CC)CC)cc2)c2cccc(OC)c2)C[C@H]1C | -4.67% (inactive) |  |
| COC(=O)C1(O)c2ccccc2-c2ccccc21 | 20.5% (inactive) |  |
| O=S(=O)(Cl)Cl | 8.99% (inactive) |  |
| CCOP(=S)(S)OCC | 13.8% [at 78.8 µM] (inactive) |  |
| Cc1ccc(N)c(C)c1 | 10.1% (inactive) |  |
| N#CC1(N=NC2(C#N)CCCCC2)CCCCC1 | 0.505% (inactive) |  |
| C1CS1 | -29.5% [at 78.8 µM] (inactive) |  |
| C=CCOC(=O)C(C)(C)OC(=O)c1cc(-n2c(=O)cc(C(F)(F)F)n(C)c2=O)ccc1Cl | 6.7% (inactive) |  |
| CCNC(=O)NC(=O)/C(C#N)=N/OC | 14.8% (inactive) |  |
| CC(C)(C)N(NC(=O)c1ccc(Cl)cc1)C(=O)c1ccccc1 | 3.55% (inactive) |  |
| CCCC[N+](CCCC)(CCCC)CCCC | 0.142% (inactive) |  |
| CCCC1CCCCN1 (stereo not given) | -7.61% (inactive) |  |
| CCC(C)(C)c1ccc(O)c(C(C)(C)CC)c1 |  | 12.2 µM (active) and 19.5 µM (active) |
| CC(C)[C@@H](C(=O)O[C@@H](C#N)c1cccc(Oc2ccccc2)c1)c1ccc(Cl)cc1 | 9.53% [at 78.8 µM] (inactive) |  |
| C#C[C@]1(O)CC[C@H]2[C@@H]3CCC4=CC(=O)CCC4=C3C=C[C@@]21CC | 5.45% (inactive) |  |
| OC[P+](CO)(CO)CO |  | inactive |
| CCCCCCCCCCCCCCCl | -3.23% [at 78.8 µM] (inactive) |  |
